# Source: PubChem BioAssay AID588497 (NMMLSC, 2011)
# The campaign covered roughly 360,000 compounds. About 780 (0.22%) were called active. Roughly 4% stayed inconclusive and do not appear here. Shown is part of a subset that was picked to be rich in actives. Values without a mark were called inactive. Rule as the data show it: active = inhibition above about 35% (passing the limit was not always enough); inconclusive = no clear call, values can overlap the other calls.
# System: Botulinum neurotoxin type F light chain protease (Clostridium botulinum)
# Assay: BoNT/F light chain protease inhibitors, primary screen, biochemical, flow cytometry, MLPCN library (AID 588497); also: plate controls were buffer without enzyme for full effect and enzyme alone for no effect
# Conditions: Multiplex microsphere protease cleavage assay, at 10 µM, active compounds read high
row,Structure (SMILES),inhibition
1,Cc1c(NC(=O)c2cccnc2)c(=O)n(-c2ccccc2)n1C,58.9% (active)
2,OC[C@@H]1CN(Cc2ccc(-c3ccccc3)cc2)C[C@H](n2cnc3c(NC4CCCC4)ncnc32)O1,-4.6%
3,CCOC(=O)C(C)n1cnc2c(nnn2-c2cccc(OC)c2)c1=O (stereo not given),18.5%
4,CCOCCC(=O)Nc1ccc2c(c1)c(=O)n(C)n2-c1ccc2ccccc2c1,-6%
5,CCCCc1c(-c2ccc(Cl)cc2)ncn1CCc1ccccc1OC,0.1%
6,CN(C)C(=O)c1cccc(-c2cnc3sc(NCc4ccc5c(c4)OCO5)nn23)c1,-7.5%
7,Cc1cc(=O)oc2c3c(cc(OCC(=O)NCC(O)c4ccccc4)c12)OC(C)(C)CC3 (stereo not given),-2%
8,Oc1cccc2cc(-c3ccncc3)cnc12,-5.1%
9,COC(=O)CNc1nc(Cl)nc(N2CCC(C)CC2)n1,-7.3%
10,COc1ccc(-c2cc3nc(NCCOc4ccccc4)ccn3n2)cc1,-7%
11,CC(=O)Nc1cccc(-c2cc(NC=O)c3ncc(-c4ccc(F)c(Cl)c4)n3c2)c1,-9.5%
12,COc1ccc(-c2coc3c(C(=O)NC(C)C)cccc23)c(C)c1,-5.4%
13,COc1ccccc1CNC(=O)C1CCN(S(C)(=O)=O)CC1,-1.3%
14,CCCCCn1nnnc1-c1nc2cc3ccccc3cc2[nH]c1=O,4.1%
15,Cc1ccc2[nH]c(=O)c(CN(CCCN(C)C)C(=O)Nc3cccc(Cl)c3)cc2c1,1%
16,CN(CC(=O)Nc1ccc(Cl)cc1)C(=O)c1ccc(COc2ccccc2)cc1,8.6%
17,Clc1nc(NC2CCCC2)nc(N2CCOCC2)n1,53.9% (active)
18,CCOC(=O)c1ccc(-c2ccc3ncnc(N(C)Cc4sccc4C)c3c2)o1,6.1%
19,Cc1cc(Br)cn2c(Cc3cccc(F)c3)c(-c3cccc(Br)c3)nc12,5.5%
20,COc1ccccc1-n1cn[nH]c1=S,0.3%
21,CCOc1ccc2[nH]c(=S)sc2c1,4.7%
22,CCc1nc2ccc(C(=O)NCc3ccc(OC)cc3)cn2c1N(CC)Cc1cccc(Br)c1,-5.2%
23,CC(C)(C)CC(=O)Nc1nc(C(N)Cc2ccc(C(F)(F)F)cc2)cs1 (stereo not given),-15.5%

row,Structure (SMILES),inhibition
1,CCn1cc(C(=O)N2CCN(C3CCCCC3)CC2)c2cc(OC)c(OC)cc2c1=O,35% (active)
2,Cc1nc2c(OCc3ccc(Cl)cc3)cccn2c1N(C)Cc1cccs1,-1.1%
3,CC(=O)Nc1cc(-c2ccccc2F)cn2c(-c3cccc(C(F)(F)F)c3)cnc12,1.3%
4,O=C(CCC(=O)N1CCN(S(=O)(=O)c2ccccc2)CC1)NC1CCCc2ccccc21 (stereo not given),7.9%
5,NC(c1csc(NC(=O)Nc2cccc(C(F)(F)F)c2)n1)C1CCCCC1 (stereo not given),-35.6%
6,CC1(C)CC(=O)C=C(N2CCCC2)C1,43.8% (active)
7,O=C(CN1CCN(c2ccccc2O)CC1)NC(=O)NCc1ccccc1,69.8% (active)
8,Cc1ccc(CNC(=O)C2CCCN2C(=O)NCc2ccccc2)cc1 (stereo not given),5.7%
9,CC(=O)Oc1ccc(NC(=O)CCC2CCCCC2)c(C(=O)O)c1,37.7% (active)
10,COc1ccc(-c2cc(NC=O)c3ncc(-c4cc(OC)c(OC)c(OC)c4)n3c2)c(OC)c1,-7.7%
11,CN(C(=O)C1CCOC1)c1nnc(-c2cccnc2)s1 (stereo not given),6.9%
12,COc1ccc(-n2c(-c3ccc(Cl)cc3)n[nH]c2=S)c(OC)c1,-4.7%
13,COc1ccc(CCN(Cc2cc3cccc(C)c3[nH]c2=O)C(=O)N2CCCC2)cc1OC,-19.1%
14,CCOCCn1c(-c2ccccc2)nc2ccccc21,65.4% (active)
15,CC=CCn1c(SCCCc2ccccc2)nc2c1c(=O)[nH]c(=O)n2C,-3.4%
16,Cc1ccc(NC(=O)c2ccco2)cc1,-6%
17,CCN1CCN(C(C(=O)NC2CCCC2)c2cc3c(cc2[N+](=O)[O-])OCO3)CC1 (stereo not given),35.9% (active)
18,CCOc1ccc(CNC(=O)C2CCCN(c3nnc(C)c4c(C)n(-c5ccccc5)nc34)C2)cc1 (stereo not given),10.7%
19,COc1ccccc1NC(=O)C1CCCN(c2cc(C)nc3ncnn23)C1 (stereo not given),4.8%
20,COC(=O)c1sccc1NC(=O)CCC1CCCC1,1.8%
21,CCOCCn1c(C(C)C)nc2ccccc21,2.9%
22,Cc1ccc2[nH]cc(CCNC(=O)c3ccc([N+](=O)[O-])cc3)c2c1,-0.3%
23,COc1cc(C(=O)N2CCN(C3CCC(C)CC3)CC2)cc(OC)c1OC (stereo not given),-2.2%

row,Structure (SMILES),inhibition
1,CCCc1c(-c2ccccc2F)ncn1Cc1ccccc1OC,-10.4%
2,C=CCOCCN(C)C1=NS(=O)(=O)c2ccccc21,-7.4%
3,OC(c1ccc(Cl)cc1)c1ncc(-c2ccc(Cl)cc2)[nH]1 (stereo not given),-8.9%
4,COC(=O)[C@@]1(Sc2ccc(C)cc2)CC(=O)N(c2cccc(SC)c2)[C@@H]1c1ccccc1,4.9%
5,COc1ccccc1-c1cnn2c(N3CCOCC3)cc(C)nc12,38.5% (active)
6,COc1ccccc1-n1c(-c2cc(-c3ccco3)[nH]n2)n[nH]c1=S,40.9% (active)
7,CCc1nc2ccccc2n(CCOCCOCCn2c(=O)c(CC)nc3ccccc32)c1=O,-0.5%
8,Cc1cccc(C)c1NC(=S)N1CCCCCC1,4.7%
9,CC(=O)Nc1ccc(CNc2nc(NCCN(C)C)nc3cc(-c4ccccc4)sc23)cc1,-18.9%
10,O=C(NCCc1c[nH]c2ccccc12)C1CCN(Cc2ccc(Br)cc2)CC1,-27.7%
11,C/C(=N\NC(=O)c1ccccc1F)c1ccccn1,-0.7%
12,CC1=C(C(=O)N(C(C)C)C(C)C)CC(CC(=O)NCCCCc2ccccc2)C(=O)N1CCC1=CCCCC1 (stereo not given),-9.4%
13,Cc1ccc2[nH]cc(CCNC(=O)C3CCCCC3)c2c1,50% (active)
14,O=C(NCCc1ccc(Cl)cc1)C1CCCN1C(=O)NCc1ccccc1 (stereo not given),-20.3%
15,Cc1c(NC(=O)c2c([N+](=O)[O-])cnn2C)c(=O)n(-c2ccccc2)n1C,-13.3%
16,CCCNC(=O)c1cc2c(c(-c3cccc(-c4ccc(C#N)cc4)c3)n1)[C@@H](CCO)N(C(=O)CC)C2,-8.6%
17,O=C(COC(=O)c1ccccc1)Nc1ccc(Cl)cc1C(=O)c1ccccc1,-15.4%
18,OC(c1ccccc1)(c1ccccc1)C1CCN(CCCOc2ccccc2)CC1,0.4%
19,COc1ccccc1CNC(=O)c1cc(-c2cc(Cl)ccc2C)n[nH]1,-6.5%
20,c1ccc(Cc2c(-c3ccco3)nc3c4ccccc4ccn23)cc1,4.5%
21,CCOc1nnc(C)c2c(C)n(-c3cccc(Cl)c3)nc12,46.5% (active)
22,COc1ccccc1CNC(=O)[C@@H]1CCCN1C(=O)[C@@H]1Cc2ccccc2CN1C(=O)OC(C)(C)C,-3.1%
23,CC1(Cc2ccccc2C#N)C(=O)Nc2ccc(-c3ccc4[nH]ccc4c3)cc21 (stereo not given),-3.4%

row,Structure (SMILES),inhibition
1,CCc1nc2c(OCc3ccc(Cl)cc3Cl)cccn2c1N(C)C(=O)C(C)C,-7.2%
2,Oc1ccccc1N1CCN(C(=S)NCc2ccccc2)CC1,-13.6%
3,CC(C)Cc1nnc(NC(=O)CCC(=O)Nc2ccc3cn[nH]c3c2)s1,43.7% (active)
4,CC(=NNC(=S)N1CCCCCC1)c1ccccn1,55% (active)
5,Cc1cc(O)c(Sc2ccccc2)c(=O)o1,-0.7%
6,CCOc1ccc(NC(=O)CC(Cc2ccc(Cl)cc2)C(=O)O)cc1 (stereo not given),42.9% (active)
7,COC(=O)C[n+]1cccc2ccccc21,10%
8,COc1cc(F)ccc1-c1cc(C(=O)NCC2CCCCC2)[nH]n1,-7.3%
9,CC(=O)Nc1cncc(-c2ccccc2CO)n1,-2.7%
10,CNS(=O)(=O)c1cccc(C(=O)NC2CCCc3ccccc32)c1 (stereo not given),2.8%
11,C=C1C(=O)[C@]23C[C@H]1CCC2[C@@]1(C)C(C[C@@H]3O)[C@](C)(C(=O)O)CC[C@@H]1O (stereo not given in full),6.7%
12,CCCCCc1c(Cc2ccccc2)ncn1CCc1ccccc1OC,-7%
13,O=C(Nc1nnc(CCc2ccccc2)s1)C1CCCO1 (stereo not given),37% (active)
14,Cc1ccc2nc(-c3ccccc3)c(CC3CCCCC3)n2c1,-7.4%
15,NCCCNC(=S)NCCCN(Cc1ccc(Cl)cc1)c1ccc(Br)cn1,-47.9%
16,CN(C)C1CN(Cc2cn(Cc3ccccc3)nn2)S(=O)(=O)C1 (stereo not given),-1.7%
17,CCOc1ccc(NC(=O)CC2NCCNC2=O)cc1 (stereo not given),-3.7%
18,CCOC(=O)[C@]12CCC=C1N(Cc1ccco1)C(=O)[C@H](CC(=O)NCc1cccc(C(F)(F)F)c1)C2,-2.2%
19,COc1cncc(-c2cnc3sc(NCCc4ccccn4)nn23)c1,-4.1%
20,CCN1CCN(C2CCCCC2NS(=O)(=O)c2ccc(Cl)cc2)CC1 (stereo not given),-2%
21,CC(C)C[C@H]1CNC(=S)N1C[C@H]1CCCN1C[C@H](Cc1ccc(O)cc1)N1C[C@H](Cc2ccc(O)cc2)N(CC2CCCCC2)C1=S,-11%
